Here are results for 17 molecules from PubChem BioAssay (NCATS).

Where “and” joins values, the source holds several entries; their conditions need not be identical. Equal entries are not always repeated. Calls of active or inactive are those of the source. How the calls were made is not given here.

The conditions of the assay: Ebola virus entry assay, ratio channel.
Regarding `O=C(CCCN1CCC(O)(c2ccc(Cl)cc2)CC1)c1ccc(F)cc1`, the half-maximal activity concentration (AC50) was 10 µM (active).

As for `C[C@H]1[C@H](NC(=O)/C(=N/OC(C)(C)C(=O)O)c2csc(N)n2)C(=O)N1S(=O)(=O)O` (stereo in doubt), the result was inactive.

For the molecule `CCCCc1nc(Cl)c(CO)n1Cc1ccc(-c2ccccc2-c2nn[nH]n2)cc1`, the outcome was inactive.

For `CC(C)NCC(O)COc1cccc2[nH]ccc12` (configuration not stated), the result was inactive.

With `CC(C)c1nc(CN(C)C(=O)N[C@H](C(=O)N[C@@H](Cc2ccccc2)C[C@H](O)[C@H](Cc2ccccc2)NC(=O)OCc2cncs2)C(C)C)cs1`, the AC50 was 22.4 µM (active).

Take `CC1=C(C(=O)O)N2C(=O)[C@@H](NC(=O)[C@H](N)c3ccc(O)cc3)[C@H]2SC1`: the result was inactive.

For `Cc1ccccc1C(=O)Nc1ccc(C(=O)N2CCCC(O)c3cc(Cl)ccc32)c(C)c1` (configuration not stated), the half-maximal activity concentration (AC50) was 25.1 µM (active).

`Cc1[nH]cnc1CN1CCc2c(c3ccccc3n2C)C1=O`: the outcome was inactive.

`COc1ccccc1OCCNCC(O)COc1cccc2[nH]c3ccccc3c12` (configuration not stated): the AC50 was 2.24 µM (active).

Take `CCOC(=O)[C@H](CCc1ccccc1)N[C@@H](C)C(=O)N1[C@H](C(=O)O)C[C@@H]2CCC[C@@H]21`: the outcome was inactive.

For the molecule `CC[C@@H](CO)NC(=O)[C@@H]1C=C2c3cccc4c3c(cn4C)C[C@H]2N(C)C1`, the outcome was inactive.

Consider `CC1=NS(=O)(=O)c2cc(Cl)ccc2N1`, for which the result was inactive.

Consider `O=c1[nH]cc(F)c(=O)[nH]1`, for which the outcome was inactive.

As to `O=C1CCC(N2C(=O)c3ccccc3C2=O)C(=O)N1` (configuration not stated), the result was inactive.

As for `CNCCC(Oc1ccc(C(F)(F)F)cc1)c1ccccc1` (configuration not stated), the half-maximal activity concentration (AC50) is 3.55 µM (active).

As for `CCOC(=O)c1ncn2c1CN(C)C(=O)c1cc(F)ccc1-2`, the outcome was inactive.

Consider `CCN(CC)C(=S)SSC(=S)N(CC)CC`, for which the concentration at half-maximal activity (AC50) is 7.94 µM (active) and 22.4 µM (active).
